According to PubChem BioAssay (NCI):
This is part of a sample that, as a whole, favours compounds with a hit. Of some 83,000 tested, about 20% had one in any assay.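 Results are percent growth after 48 hours of single-concentration exposure. 100 means growth as in untreated cells, lower positive values show inhibition; negative values down to -100 show cell death.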 The source made the active and inactive calls. The calls were made as follows: active = growth percent below 10; inactive = the rest.

Experiments:
Test in all cases: NCI-60 one-dose screen, 48 h (100 = growth as untreated, 0 = no growth, -100 = all killed)
SK-MEL-2 melanoma = system: SK-MEL-2 melanoma
EKVX NSCLC = system: EKVX NSCLC
SN12C renal = system: SN12C renal
UO-31 renal = system: UO-31 renal
ACHN renal = system: ACHN renal
CAKI-1 renal = system: CAKI-1 renal
A498 renal = system: A498 renal
CCRF-CEM leukemia = system: CCRF-CEM leukemia
MOLT-4 leukemia = system: MOLT-4 leukemia
TK-10 renal = conditions: 10 µM unless noted

Measured: growth

CN(C)CCNc1ncc(F)c(-c2cnc3cc(-c4cnn(C)c4)ccn23)n1
active: MOLT-4 leukemia; 30 µM 1.39%
inactive: SK-MEL-2 melanoma; 0.005 µM 109% | SK-MEL-2 melanoma; 30 µM 64.6% | EKVX NSCLC; 0.005 µM 97% | EKVX NSCLC; 30 µM 70.1% | SN12C renal; 0.005 µM 98.4% | SN12C renal; 30 µM 30.7% | UO-31 renal; 0.005 µM 94% | UO-31 renal; 30 µM 17.1% | ACHN renal; 0.005 µM 96.7% | ACHN renal; 30 µM 15.5% | CAKI-1 renal; 0.005 µM 99.5% | CAKI-1 renal; 30 µM 15.5% | A498 renal; 0.005 µM 99% | A498 renal; 30 µM 41.9% | CCRF-CEM leukemia; 0.005 µM 101% | CCRF-CEM leukemia; 30 µM 14.1% | MOLT-4 leukemia; 0.005 µM 104%

CC[C@]12CN3CCc4c([nH]c5ccccc45)[C@@](C(=O)OC)(c4cc5c(cc4OC)N(C)[C@H]4[C@@](O)(C(=O)OC)[C@H](OC(C)=O)[C@]6(CC)C=CCN7CC[C@]54[C@@H]76)CC(C3)[C@H]1O2 (stereo partly drawn)
inactive: MOLT-4 leukemia; 10 µM unless noted 25.7%

Cc1ccc(S(=O)(=O)OC[C@@]2(C)CC[C@]3(C)CC[C@]4(C)C(=CC[C@@H]5[C@@]6(C)CCCNC(C)(C)[C@@H]6CC[C@]54C)[C@@H]3C2)cc1
inactive: A498 renal; 10 µM unless noted 86.8%
active: SK-MEL-2 melanoma; 10 µM unless noted -59% | EKVX NSCLC; 10 µM unless noted 9.58% | SN12C renal; 10 µM unless noted -88.3% | UO-31 renal; 10 µM unless noted -2.29% | TK-10 renal -61.1% | ACHN renal; 10 µM unless noted -100% | CAKI-1 renal; 10 µM unless noted -92.4% | CCRF-CEM leukemia; 10 µM unless noted -28.6% | MOLT-4 leukemia; 10 µM unless noted -42.1%

Cc1ccc(-c2nc3nc(-c4ccc(F)cc4)nc(N4CCCNCC4)c3o2)cc1
inactive: A498 renal; 10 µM unless noted 77.5%
active: SK-MEL-2 melanoma; 10 µM unless noted -61.2% | EKVX NSCLC; 10 µM unless noted -75.6% | SN12C renal; 10 µM unless noted -91.2% | UO-31 renal; 10 µM unless noted -88.5% | TK-10 renal -93.8% | ACHN renal; 10 µM unless noted -99.3% | CAKI-1 renal; 10 µM unless noted -95.4% | CCRF-CEM leukemia; 10 µM unless noted -77.7% | MOLT-4 leukemia; 10 µM unless noted -61.1%

O=C(CCCOc1ccc(Br)cc1)Nc1ncc(Cc2ccc(F)cc2)s1
inactive: SK-MEL-2 melanoma; 10 µM unless noted 93.3% | EKVX NSCLC; 10 µM unless noted 77% | SN12C renal; 10 µM unless noted 82.7% | UO-31 renal; 10 µM unless noted 62.6% | TK-10 renal 86.5% | ACHN renal; 10 µM unless noted 72.9% | CAKI-1 renal; 10 µM unless noted 37% | A498 renal; 10 µM unless noted 76.7% | CCRF-CEM leukemia; 10 µM unless noted 64.4% | MOLT-4 leukemia; 10 µM unless noted 73.8%

CC1=C2[C@@H](CC1)[C@]1(C)O[C@@](C3CC3)(C[C@H]1OC(=O)CO)[C@H]2OC(=O)/C=C/c1ccccc1
inactive: SK-MEL-2 melanoma; 10 µM unless noted 97.2% | EKVX NSCLC; 10 µM unless noted 87.7% | SN12C renal; 10 µM unless noted 42.4% | TK-10 renal 106% | CAKI-1 renal; 10 µM unless noted 71.4% | CCRF-CEM leukemia; 10 µM unless noted 90.3%
active: UO-31 renal; 10 µM unless noted -26% | ACHN renal; 10 µM unless noted 9.75% | A498 renal; 10 µM unless noted -39.1%

O=C(NNc1ccccc1)C1CCCN1 (stereo not drawn)
inactive: SK-MEL-2 melanoma; 10 µM unless noted 87.5% | EKVX NSCLC; 10 µM unless noted 69.4% | SN12C renal; 10 µM unless noted 85.4% | UO-31 renal; 10 µM unless noted 33% | TK-10 renal 84.6% | ACHN renal; 10 µM unless noted 20% | CAKI-1 renal; 10 µM unless noted 13.5% | A498 renal; 10 µM unless noted 103% | CCRF-CEM leukemia; 10 µM unless noted 46.7% | MOLT-4 leukemia; 10 µM unless noted 44.3%

CCOC(=O)c1c(-c2ccc(OC)cc2)c(C#N)c2c(C#N)c(N)nn2c1N
inactive: EKVX NSCLC; 10 µM unless noted 41.1% | SN12C renal; 10 µM unless noted 40.8% | UO-31 renal; 10 µM unless noted 47.6% | TK-10 renal 57.7% | ACHN renal; 10 µM unless noted 53.3% | CAKI-1 renal; 10 µM unless noted 39.8% | MOLT-4 leukemia; 10 µM unless noted 10%
active: SK-MEL-2 melanoma; 10 µM unless noted 3.6% | A498 renal; 10 µM unless noted -7.96% | CCRF-CEM leukemia; 10 µM unless noted 5.96%

O=C1N=c2ccccc2=C1c1sc(=S)n(C2CC(=O)N(c3ccc(Cl)cc3)C2=O)c1O (stereo not drawn)
inactive: SK-MEL-2 melanoma; 10 µM unless noted 102% | EKVX NSCLC; 10 µM unless noted 101% | SN12C renal; 10 µM unless noted 94.9% | UO-31 renal; 10 µM unless noted 68.5% | TK-10 renal 129% | ACHN renal; 10 µM unless noted 93.9% | CAKI-1 renal; 10 µM unless noted 87.6% | A498 renal; 10 µM unless noted 114% | CCRF-CEM leukemia; 10 µM unless noted 83.8% | MOLT-4 leukemia; 10 µM unless noted 97.7%

COc1ccc(/C=C/C(=O)c2cc3c(N)c(C(=O)Nc4ccccc4Cl)sc3nc2C)cc1
inactive: SK-MEL-2 melanoma; 10 µM unless noted 30.6% | EKVX NSCLC; 10 µM unless noted 66.8% | SN12C renal; 10 µM unless noted 53.8% | TK-10 renal 20.4% | ACHN renal; 10 µM unless noted 10.2% | CAKI-1 renal; 10 µM unless noted 31.9% | A498 renal; 10 µM unless noted 30.9% | CCRF-CEM leukemia; 10 µM unless noted 58.9% | MOLT-4 leukemia; 10 µM unless noted 36.2%
active: UO-31 renal; 10 µM unless noted -10.2%

O=S(=O)(O)c1ccc(N=Nc2ccc(N=Nc3cccc4ccccc34)c(S(=O)(=O)O)c2)cc1
inactive: SK-MEL-2 melanoma; 10 µM unless noted 99.8% | EKVX NSCLC; 10 µM unless noted 97% | SN12C renal; 10 µM unless noted 102% | UO-31 renal; 10 µM unless noted 84.1% | TK-10 renal 112% | ACHN renal; 10 µM unless noted 97.8% | CAKI-1 renal; 10 µM unless noted 97% | A498 renal; 10 µM unless noted 90.1% | CCRF-CEM leukemia; 10 µM unless noted 101% | MOLT-4 leukemia; 10 µM unless noted 108%

O=[N+]([O-])c1ccc2[nH]c3nccc(NCc4cccc(Cl)c4)c3c2c1
inactive: SK-MEL-2 melanoma; 10 µM unless noted 93% | EKVX NSCLC; 10 µM unless noted 50.8% | SN12C renal; 10 µM unless noted 86.5% | UO-31 renal; 10 µM unless noted 87.2% | TK-10 renal 72.8% | ACHN renal; 10 µM unless noted 68.2% | CAKI-1 renal; 10 µM unless noted 60.2% | A498 renal; 10 µM unless noted 71.4% | CCRF-CEM leukemia; 10 µM unless noted 79.6% | MOLT-4 leukemia; 10 µM unless noted 75.9%

CCCCCC#CC1OC23CCCCC2C(C#N)(C(=N)O3)C1(C#N)C#N (stereo not drawn)
inactive: SK-MEL-2 melanoma; 10 µM unless noted 93% | EKVX NSCLC; 10 µM unless noted 97.1% | SN12C renal; 10 µM unless noted 93% | UO-31 renal; 10 µM unless noted 97.1% | TK-10 renal 108% | ACHN renal; 10 µM unless noted 102% | CAKI-1 renal; 10 µM unless noted 101% | A498 renal; 10 µM unless noted 93.6% | CCRF-CEM leukemia; 10 µM unless noted 88.4% | MOLT-4 leukemia; 10 µM unless noted 99.9%
